The term inhibition denotes the change of the read-out against control, counted positive when it falls.

The values below come from PubChem BioAssay.

A short description of assay [1]: antimalarial activity against Dd2 strain (AID 2302;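 active = growth inhibition above 50% at the single 2 µM test dose, taken to imply half-maximal potency below 2 µM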;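 also: 0% = DMSO untreated growth and 100% = chloroquine plus artemisinin killed control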). Conditions: P. falciparum Dd2 in RBCs, LDH growth readout, 72 h; at 2 µM; active compounds read high.
A short description of assay [2]: human hepatoma cell viability loss – ATP luminescence, cytotoxicity control for P. falciparum antimalarial project, primary screen (AID 2303;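 active = inhibition above 50%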;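 also: 0% = DMSO wells and 100% = digitonin-killed cells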). The note with it: HepG2 viability, 24-48 h, at 10 µM, active compounds read high.
Assay [3] has as its target L-lactate dehydrogenase (Plasmodium falciparum (isolate CDC / Honduras)) (UniProt Q27743). The assay can be described thus: PfLDH activity inhibition – cell lysate, 3D7 strain, counter-screen for P. falciparum growth inhibition project (AID 2304).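 Also: 0% = vehicle and 100% = reference inhibitor.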 Conditions: P. falciparum 3D7 crude extract, LDH APAD/NBT absorbance; at 2 µM; active compounds read high. (A counterscreen serves to expose hits that act by an unwanted route or on another target.)

A short description of assay [4]: inhibition of 3D7 malaria parasite growth – strain 3D7 (AID 2306).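 Also: 0% = DMSO wells and 100% = chloroquine plus artemisinin control wells.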 Conditions: P. falciparum 3D7 erythrocytic growth, LDH absorbance, 72 h; at 2 µM; active compounds read high.
The target of assay [5] is Calcium-dependent protein kinase 1 (Plasmodium falciparum (isolate 3D7)) (UniProt P62344). As to the kind of experiment: PfCDPK1 kinase inhibitors, biochemical, TCAMS library (AID 1159585; cut-off not given, nearly all actives have IC50 up to about 0.98 µM;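 also: inhibitors leave more ATP so luminescence rises with inhibition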). The note with it: recombinant PfCDPK1, Kinase-Glo ATP depletion luminescence. In general terms: In Kinase-Glo more light means more ATP remaining.
Calcium-dependent protein kinase 1 (Plasmodium falciparum (isolate 3D7)), sequence (P62344 whole entry, looked up): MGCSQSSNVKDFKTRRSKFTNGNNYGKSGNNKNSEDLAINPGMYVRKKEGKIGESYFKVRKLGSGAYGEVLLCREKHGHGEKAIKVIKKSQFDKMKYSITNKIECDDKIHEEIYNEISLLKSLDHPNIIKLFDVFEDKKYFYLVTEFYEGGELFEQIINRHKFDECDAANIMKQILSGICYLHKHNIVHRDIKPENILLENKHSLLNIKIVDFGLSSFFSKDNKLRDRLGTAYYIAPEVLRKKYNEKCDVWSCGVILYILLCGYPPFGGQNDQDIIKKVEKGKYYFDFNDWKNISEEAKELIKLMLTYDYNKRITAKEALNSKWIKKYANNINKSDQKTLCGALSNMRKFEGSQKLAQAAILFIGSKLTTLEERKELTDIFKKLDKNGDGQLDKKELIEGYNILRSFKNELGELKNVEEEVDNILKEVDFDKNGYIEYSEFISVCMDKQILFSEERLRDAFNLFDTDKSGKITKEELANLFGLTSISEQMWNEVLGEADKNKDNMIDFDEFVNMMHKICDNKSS
Assay [6] addresses Plasmodium falciparum protein kinase 6 (PK6, PF3D7_1337100) (UniProt Q8IDW1). As to the kind of experiment: PfPK6 kinase inhibitors, biochemical, TCAMS library (AID 1159586). Conditions: recombinant PfPK6, Kinase-Glo ATP depletion luminescence.
For assay [7], the target named is Protein kinase 7 (PK7), Plasmodium falciparum 3D7 (PF3D7_0213400) (UniProt Q7YTF7). The assay can be described thus: inhibition of Plasmodium PK7 catalytic activity – biochemical, TCAMS antimalarial set, Kinase-Glo luminescence (AID 1159587). The note with it: recombinant PfPK7, Kinase-Glo ATP depletion luminescence.
Protein kinase 7 (PK7), Plasmodium falciparum 3D7 (PF3D7_0213400), sequence (Q7YTF7 1-343): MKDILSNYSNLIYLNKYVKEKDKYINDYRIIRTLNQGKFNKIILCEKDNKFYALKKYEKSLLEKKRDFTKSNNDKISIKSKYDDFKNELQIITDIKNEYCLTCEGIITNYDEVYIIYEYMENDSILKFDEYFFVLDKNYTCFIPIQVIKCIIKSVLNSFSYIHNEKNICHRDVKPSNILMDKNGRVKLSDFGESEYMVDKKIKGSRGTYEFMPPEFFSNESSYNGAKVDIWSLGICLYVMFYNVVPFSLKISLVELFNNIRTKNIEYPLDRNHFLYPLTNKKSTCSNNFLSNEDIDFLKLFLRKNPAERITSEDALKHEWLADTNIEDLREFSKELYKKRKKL
For assay [8], the target named is Calcium-dependent protein kinase 4 (Plasmodium falciparum (isolate 3D7)) (UniProt Q8IBS5). The assay can be described thus: PfCDPK4 kinase inhibitors, biochemical, TCAMS library (AID 1159588; cut-off not given, nearly all actives have IC50 up to about 0.91 µM). The note with it: recombinant PfCDPK4, Kinase-Glo ATP depletion luminescence.
Calcium-dependent protein kinase 4 (Plasmodium falciparum (isolate 3D7)), sequence (Q8IBS5 whole entry, looked up): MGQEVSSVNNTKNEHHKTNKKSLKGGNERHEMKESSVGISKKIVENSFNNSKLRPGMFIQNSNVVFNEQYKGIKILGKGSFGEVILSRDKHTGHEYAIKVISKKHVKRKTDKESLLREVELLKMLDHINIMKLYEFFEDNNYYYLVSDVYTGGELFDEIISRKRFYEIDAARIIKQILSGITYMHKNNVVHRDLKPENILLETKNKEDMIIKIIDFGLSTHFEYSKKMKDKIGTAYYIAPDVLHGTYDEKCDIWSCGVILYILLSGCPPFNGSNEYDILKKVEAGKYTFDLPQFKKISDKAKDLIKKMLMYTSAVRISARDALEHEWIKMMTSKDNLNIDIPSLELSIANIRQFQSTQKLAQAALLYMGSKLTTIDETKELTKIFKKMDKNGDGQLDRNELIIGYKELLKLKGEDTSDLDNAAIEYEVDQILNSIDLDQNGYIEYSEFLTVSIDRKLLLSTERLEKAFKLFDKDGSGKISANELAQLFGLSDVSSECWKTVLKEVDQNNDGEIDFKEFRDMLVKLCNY

Structures are written as SMILES. A number with no mark means an inactive call. For some of these results: Results with a measured potency or affinity are listed apart. Active and inactive are the calls of the source. Unless noted, no rule for the calls is given here.

Plasmodium falciparum protein kinase 6 (PK6, PF3D7_1337100), sequence (Q8IDW1 1-305): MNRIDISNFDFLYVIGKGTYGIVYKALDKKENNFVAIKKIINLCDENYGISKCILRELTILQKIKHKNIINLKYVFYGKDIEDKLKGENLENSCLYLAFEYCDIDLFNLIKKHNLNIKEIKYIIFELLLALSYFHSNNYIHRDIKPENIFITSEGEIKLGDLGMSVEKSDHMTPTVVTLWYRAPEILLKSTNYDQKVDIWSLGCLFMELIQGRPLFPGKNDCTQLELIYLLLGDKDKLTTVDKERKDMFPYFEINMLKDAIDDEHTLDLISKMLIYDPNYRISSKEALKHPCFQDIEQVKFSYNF
L-lactate dehydrogenase (Plasmodium falciparum (isolate CDC / Honduras)), sequence (Q27743 whole entry, looked up): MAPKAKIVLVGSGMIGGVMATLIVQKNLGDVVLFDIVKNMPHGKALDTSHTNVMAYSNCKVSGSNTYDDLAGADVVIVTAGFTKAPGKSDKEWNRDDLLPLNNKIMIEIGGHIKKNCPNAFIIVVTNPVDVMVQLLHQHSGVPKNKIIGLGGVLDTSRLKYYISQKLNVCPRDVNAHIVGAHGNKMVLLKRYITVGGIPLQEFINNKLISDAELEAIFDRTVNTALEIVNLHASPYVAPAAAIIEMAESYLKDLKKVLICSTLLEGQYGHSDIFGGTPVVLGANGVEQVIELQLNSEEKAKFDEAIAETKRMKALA

As to `c1cncc(CN2CCCN(c3ccc4c(c3)CCN(Cc3ccc(-c5ncc[nH]5)cc3)CC4)CC2)c1`, the growth inhibition in assay [1] was 33%; in assay [4], 99% (active). In addition, the inhibition is 7% in assay [2] and 2% in assay [3]. In addition, the outcome in assay [5], in assay [6], in assay [7] and in assay [8] was inactive.
For `CCCN(CCC)c1nn2c(=O)c(C(=O)N3CCN(Cc4ccccc4)CC3)cnc2s1`, the growth inhibition in assay [1] was 89% (active); in assay [4] it was 84% (active). For the same molecule, the inhibition in assay [2] is -22%; in assay [3] it was -2%. Also, the outcome in assay [5], in assay [6], in assay [7] and in assay [8] was inactive.
Consider `Cc1nc2c(-n3cc(Cn4ccnc4)c4ccccc43)ncnc2n1-c1ccc(Cl)cc1Cl`, for which the growth inhibition in assay [1] was 29%; in assay [4] it was 89% (active). Moreover, the inhibition in assay [2] is 16%; in assay [3] it was -5%. The result in assay [5], in assay [6], in assay [7] and in assay [8] was inactive.
In the case of `CCN(CC)Cc1cccc(-c2cc3c(-c4ccc(C(=O)O)c(C(C)C)c4)ccnc3[nH]2)c1OC`, the growth inhibition in assay [1] and in assay [4] was 99% (active) in each case. In addition, the inhibition was 57% (active) in assay [2] and -2% in assay [3]. Moreover, the result in assay [5], in assay [6], in assay [7] and in assay [8] was inactive.
On to `C=CCOc1ccc(C(=O)Nc2nonc2-c2ccc(OC)c(OC)c2)cc1`, for which the growth inhibition in assay [1] was 91% (active); in assay [4], 100% (active). Moreover, the inhibition in assay [2] is 2%; in assay [3] it was -5%. Besides, the outcome in assay [5], in assay [6], in assay [7] and in assay [8] was inactive.
For `Cc1nnsc1C(=O)Nc1cccc(-c2ccc(-c3nc4ccccc4[nH]3)cc2)c1`, the growth inhibition in assay [1] is 58% (active); in assay [4], 100% (active). Besides, the inhibition in assay [2] was 48%; in assay [3], 0%. In addition, the result in assay [5], in assay [6], in assay [7] and in assay [8] was inactive.
As to `O=S(=O)(c1ccc2ccccc2c1)N1CCCN(Cc2ccc(OCCCN3CCCCC3)cc2)CC1`, the values for the growth inhibition in assay [1] and in assay [4] were 11% and 98% (active), respectively. Also, the results for the inhibition in assay [2] and in assay [3] were 43% and -3%, respectively. The result in assay [5], in assay [6], in assay [7] and in assay [8] was inactive.
With `CCN(CC)CCNC(=O)/C(=C/C=C/c1cc2cc(Cl)c(Cl)cc2[nH]1)OC`, the growth inhibition in assay [1] was 31%; in assay [4], 88% (active). In addition, the values for the inhibition in assay [2] and in assay [3] were 30% and -4%, respectively. In addition, the result in assay [5], in assay [6], in assay [7] and in assay [8] was inactive.
With `CC(C)c1ccc(CN2CCCCC(NC(=O)c3cc(-c4ccccc4F)cs3)C2)cc1` (stereo not given), the growth inhibition is 84% (active) in assay [1] and 99% (active) in assay [4]. Also, the figures for the inhibition in assay [2] and in assay [3] were 18% and -2%, respectively. The outcome in assay [5], in assay [6], in assay [7] and in assay [8] was inactive.
For `Cc1cccc2[nH]c(-c3ccc(-c4cccc(CNCc5cnn(-c6ccccc6)n5)c4)s3)nc12`, the results for the growth inhibition in assay [1] and in assay [4] were 58% (active) and 98% (active), respectively. For the same molecule, the values for the inhibition in assay [2] and in assay [3] were 40% and -1%, respectively. The outcome in assay [5], in assay [6], in assay [7] and in assay [8] was inactive.
Consider `O=C(C=Cc1cc([N+](=O)[O-])ccc1Cl)N1CCC(CCN2CCC(c3c[nH]c4ccccc34)CC2)CC1`, for which the values for the growth inhibition in assay [1] and in assay [4] were 26% and 92% (active), respectively. The inhibition in assay [2] was 25%; in assay [3], -2%. Further, the outcome in assay [5], in assay [6], in assay [7] and in assay [8] was inactive.
For the molecule `CC(C)S(=O)(=O)N1CCN(Cc2ccc3c(c2)nc(NC(=O)c2ccsc2)n3C[C@H](O)c2ccccc2)CC1`, the growth inhibition in assay [1] was 72% (active); in assay [4] it was 91% (active). Also, the inhibition was 56% (active) in assay [2] and 0% in assay [3]. The result in assay [5], in assay [6], in assay [7] and in assay [8] was inactive.
As for `COc1cc2nc(NCCc3ccccc3)nc(NCc3nccs3)c2cc1OC`, the growth inhibition in assay [1] is 93% (active); in assay [4], 99% (active). The inhibition in assay [2] is 1%; in assay [3], 0%. The outcome in assay [5], in assay [6], in assay [7] and in assay [8] was inactive.
For `O=C(Nc1ccc(Cl)cc1)c1ccc(CN2CCCN(Cc3cccc(O)c3)CC2)cc1`, the figures for the growth inhibition in assay [1] and in assay [4] were 69% (active) and 100% (active), respectively. Besides, the inhibition is 52% (active) in assay [2] and 4% in assay [3]. In addition, the outcome in assay [5], in assay [6], in assay [7] and in assay [8] was inactive.
As for `O=C(c1cc(OC(F)(F)F)ccc1O)N1CCN(c2ccccc2)CC1`, the growth inhibition in assay [1] was 1%; in assay [4] it was 88% (active). Further, the inhibition in assay [2] was -10%; in assay [3], -4%. Also, the result in assay [5], in assay [6], in assay [7] and in assay [8] was inactive.
For the molecule `Fc1ccc2cc(C=Cc3ccncc3)[nH]c2c1`, the growth inhibition in assay [1] was 89% (active); in assay [4], 100% (active). The inhibition was -10% in assay [2] and 0% in assay [3]. Moreover, the result in assay [5], in assay [6], in assay [7] and in assay [8] was inactive.
With `COc1ccc(F)cc1-c1ccc(C(=O)N2CCCN(c3ccc(C(F)(F)F)cn3)CC2)cc1`, the figures for the growth inhibition in assay [1] and in assay [4] were 100% (active) and 101% (active), respectively. In addition, the results for the inhibition in assay [2] and in assay [3] were 4% and -3%, respectively. Moreover, the result in assay [5], in assay [6], in assay [7] and in assay [8] was inactive.
Regarding `CC(=O)Nc1ccc(CN2CCC(CNC(=O)c3cc(-c4cccc(C(F)(F)F)c4)cs3)C2)cc1` (stereo not given), the growth inhibition in assay [1] was 3%; in assay [4], 97% (active). Also, the inhibition was 24% in assay [2] and 2% in assay [3]. The outcome in assay [5], in assay [6], in assay [7] and in assay [8] was inactive.
In the case of `CC1(C)N=C(N)NC(NOCC=Cc2ccccc2)=N1`, the values for the growth inhibition in assay [1] and in assay [4] were 2% and 98% (active), respectively. For the same molecule, the inhibition in assay [2] was 35%; in assay [3] it was -2%. In addition, the outcome in assay [5], in assay [6], in assay [7] and in assay [8] was inactive.
Take `N#CC(NC(=O)C=Cc1ccccc1)c1ccccc1` (stereo not given): the results for the growth inhibition in assay [1] and in assay [4] were 3% and 95% (active), respectively. In addition, the results for the inhibition in assay [2] and in assay [3] were 3% and -8%, respectively. Moreover, the outcome in assay [5], in assay [6], in assay [7] and in assay [8] was inactive.
